Screening results as filed in PubChem.
The entries come from a sample that favours hits as a whole.
TbREL1 inh: TbREL1 inhibition, primary screen; hit rate 0.49% among 89,000; P86926; inhibition, % at 9.66 µM; TbREL1 RNA ligation, FRET fluorescence;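 active = inhibition above the mean inhibition across all screened compounds plus 3 SD, cut at about 11% in these data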
TbREL1 confirm: TbREL1 inhibition, confirmation; shares compounds with TbREL1 inh; TbREL1 RNA ligation, FRET fluorescence; inhibition, % at 9.66 µM; hit rate 37% among 390; AID 1117282;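 active = mean inhibition across replicates above a set limit taken from the earlier primary screen, cut at about 11% in these data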
Hits are given with their value; – = inactive.

SMILES | TbREL1 inh | others
Cc1ccc(-n2c(SCC(=O)Nc3cccc4ccccc34)nnc2-c2ccccc2)cc1 | –
O=Cc1ccc(-c2cccc(C(=O)O)c2)o1 | –
Cc1cc(C)c2sc(N(CCN(C)C)C(=O)c3c(F)cccc3F)nc2c1 | –
Cc1ccccc1CN1CCCCC(NC(=O)c2cc(-c3ccccc3)no2)C1=O (stereo not given) | –
CCn1c(COc2ccc(Cl)cc2)nnc1SCC(=O)Nc1ccc(Oc2ccccc2)cc1 | –
COc1ccc(CNC(=O)CN(C)Cc2ccc(SC)cc2)cc1 | –
COC(=O)CCc1c[nH]c2ccc([N+](=O)[O-])cc12 | –
O=C(N/N=C/c1cccnc1)c1cccc(NC(=O)c2cccc(Br)c2)c1 | 12 | TbREL1 confirm=–
COC(=O)C1=C(C)N(Cc2ccc(C(F)(F)F)cc2)C(=NCc2cccc(C(F)(F)F)c2)NC1c1ccccc1C(F)(F)F (stereo not given) | 20 | TbREL1 confirm=25
